# Source: PubChem BioAssay (The Scripps Research Institute Molecular Screening Center)
# NR2F2 inh: NR2F2 transcriptional activity inhibitors, primary screen, cell-based, luciferase reporter, HEK293T, luminescence. HEK293T NGFI-A luciferase reporter. AID 686940, 2013. inhibition, % at 8.6 µM. 370,000 compounds, 0.7% hits. COUP transcription factor 2 (Homo sapiens), P24468;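 active = inhibition above a per-plate cutoff, mean inhibition of test wells between control levels plus 3 SD, cut at about 38% in these data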;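 also: cells cotransfected with COUP-TFII expression vector driving the NGFI-A reporter; 0% = median of COUP-TF2 test wells and 100% = reporter-only cells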
# NCOA1 inh: SRC1 coactivator transcriptional activity inhibitors, primary screen, cell-based, luminescence | 360,000 compounds, 0.12% hits | inhibition, % at 3.6 µM | HEK293 GAL4-SRC1 luciferase reporter | Nuclear receptor coactivator 1 (Homo sapiens), Q15788;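 active = inhibition above the campaign mean plus 3 SD, with each screening campaign given its own cutoff, cut at about 60% in these data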;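 also: 0% = DMSO treated cells and 100% = gossypol at 36 µM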
# NCOA3 inh: SRC3 coactivator transcriptional activity inhibitors, primary screen, cell-based, luminescence. AID 588352, 2011. 360,000 compounds, 0.17% hits. inhibition, % at 3.6 µM. HEK293 GAL4-SRC3 luciferase reporter;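 active = inhibition above a per-campaign cutoff, the mean of all compounds plus 3 SD, cut at about 60% in these data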;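 also: 0% = DMSO-treated cells and 100% = gossypol-treated cells at 36 µM; higher means less SRC3-driven luciferase light from the GAL4 reporter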
# GalR3 antagonist: GalR3 antagonists in HEK293 cells, primary screen, cell-based, fluorescence readout | AID 651719, 2012 | 360,000 compounds, 0.44% hits | HEK293 GalR3-CNG cAMP membrane potential fluorescence; galR3 body fused to GalR1 C-terminus | inhibition, % at 3 µM | Galanin receptor type 3 (Homo sapiens), O60755;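 active = inhibition above the screen-wide average plus 3 SD, cut at about 13% in these data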;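 also: forskolin and galanin both at EC90 stimulate the cells; cAMP rise reported by CNG channel membrane potential dye signal; 0% = forskolin plus galanin with DMSO and 100% = forskolin alone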
# Target sequence (O60755 1-299 limits assumed): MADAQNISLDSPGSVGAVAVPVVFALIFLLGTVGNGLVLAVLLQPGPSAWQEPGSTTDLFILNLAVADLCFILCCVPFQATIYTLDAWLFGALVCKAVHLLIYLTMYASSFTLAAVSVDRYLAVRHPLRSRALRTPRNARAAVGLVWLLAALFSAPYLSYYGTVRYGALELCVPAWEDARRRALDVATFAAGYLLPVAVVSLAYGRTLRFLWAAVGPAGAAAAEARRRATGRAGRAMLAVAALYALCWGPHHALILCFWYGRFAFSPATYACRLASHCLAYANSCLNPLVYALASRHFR
# NCOA2 inhibitor: inhibition of GAL4-SRC2 driven luciferase reporter, primary screen, SRC2 inhibitor project, cell-based, luminescence; 370,000 compounds, 0.17% hits; AID 651957, 2012; HEK293 GAL4-SRC2 luciferase reporter; Nuclear receptor coactivator 2 (Homo sapiens), Q15596; inhibition, % at 9 µM;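 active = inhibition above the mean inhibition of all tested compounds plus 3 SD, set per campaign, cut at about 52% in these data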;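 also: 0% = DMSO treated cells and 100% = cells given Gossypol at 36 µM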
# NR5A2 inv ag: LRH-1 (NR5A2) inverse agonists, primary screen, cell-based, luminescence, HEK293T, StAR-luciferase reporter; LRH-1 transfected, 24 h; inhibition, % at 3.6 µM; 360,000 compounds, 0.13% hits; AID 602396, 2012;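 active = inhibition above the mean inhibition of all tested compounds plus 3 SD, cut at about 73% in these data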;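 also: 0% = DMSO wells and 100% = reporter-only cells lacking LRH-1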
# GalR3 conf: GalR3 antagonist hit confirmation, cell-based, fluorescence, triplicate. shares compounds with GalR3 antagonist. HEK293 GalR3 CNG cAMP biosensor, membrane potential fluorescence; galR3 fused to GalR1 carboxy tail; challenged with forskolin and galanin at EC90. inhibition, % at 3 µM. 1,600 compounds, 59% hits;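 active = inhibition above the primary screen's cutoff, the mean inhibition of all screened compounds plus 3 SD, cut at about 13% in these data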;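 also: 0% = forskolin plus galanin and 100% = forskolin alone with DMSO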
# CNG parental: nonspecific cAMP agonists in parental HEK-CNG cells, counter-screen for GalR3 antagonist project, cell-based, fluorescence, high throughput | 1,600 compounds, 10% hits | shares compounds with GalR3 antagonist | activation, % at 3 µM | AID 652268, 2013 | HEK293-CNG parental cells, cAMP membrane potential fluorescence; normalised: DMSO wells 0%, forskolin wells 100%; in the data active = activation above about 1.3%
# Active calls of the source: *; · = not tested or not shown. Sampled rows, rich in hits. Any-hit rate of the full collection: about 1.1%.
SMILES,NR2F2 inh,NCOA1 inh,NCOA3 inh,GalR3 antagonist,NCOA2 inhibitor,NR5A2 inv ag,GalR3 conf,CNG parental
O=C(Nc1ccccc1)c1nn(-c2cccc(C(F)(F)F)c2)ccc1=O,-2,2,6,45*,7,-10,50*,0
CC1(C)CC(=O)N(CC(=O)N2CCN(c3cccc(C(F)(F)F)c3)CC2)c2ccccc2S1(=O)=O,5,·,·,·,4,·,·,·
CC(Oc1ccc(Cl)cc1)/C(N)=N/O (stereo not drawn),-6,3,17,16*,0,21,5,0
CCOC(=O)COc1cccc2c(=O)n(CC(=O)NCc3ccccc3)ccc12,-41,-4,12,8,0,39,·,·
O=C(Nc1ccc(Br)cc1F)c1ccncc1,-33,-4,-20,22*,-21,-6,15*,0
CC(C)OCCCNC(=O)C1CCC(CNS(=O)(=O)c2ccccc2)CC1 (stereo not drawn),8,-15,-3,26*,9,1,4,0
C=CCOc1c(Br)cc(/C=N/NC(N)=O)cc1OC,11,-8,4,13*,3,4,7,0
Cc1ccc(NS(=O)(=O)c2ccc(NC(=O)N3CCCCC3)cc2)cc1,18,4,3,-4,20,10,·,·
COC(=O)[C@]12C[C@H](CC(=O)NCCC(C)C)C(=O)N(Cc3ccc(Cl)cc3Cl)C1=C[C@H](C1CCCC1)O[C@@H]2C,-6,·,·,·,14,·,·,·
CC(/C=N\NC(=O)Cn1c(C)nc2ccccc21)=C\c1ccccc1,37,8,19,70*,19,8,8,0
COC(=O)[C@]12C=CCN1[C@H](c1ccccc1)c1c(c3ccccc3n1S(=O)(=O)c1ccc(C)cc1)C2,-5,·,·,·,-11,·,·,·
Cc1c(CC(=O)NCCC(=O)O)c(=O)oc2cc3oc4c(c3cc12)CCCC4,-24,-6,-6,-10,6,-4,·,·
COc1ccc(NC(=S)N(Cc2cccc(Br)c2)CC2CCC(C(=O)O)CC2)cc1 (stereo not drawn),-7,-9,8,-4,-26,5,·,·
COc1cc(C=Nn2c(-c3ccccc3F)n[nH]c2=S)ccc1OCc1ccccc1,-15,·,·,·,-15,·,·,·
COc1ccc(N(CC(=O)N/N=C/c2ccc(OC)c(OC)c2)S(=O)(=O)c2ccccc2)cc1,-9,-53,-8,14*,-17,-2,34*,0
CCOc1cc2c(cc1/C=C(/C#N)c1ccc(C(=O)O)cc1)OCO2,-1,-18,-4,1,-31,-10,·,·
CCOC(=O)C1=C(C)NC2=C(C(=O)CC(C)(C)C2)C1c1ccc(O)c(OCC)c1 (stereo not drawn),19,2,13,22*,8,8,29*,0
Cc1cc(C(=O)COC(=O)c2ccc3c(c2)NC(=O)CS3)c(C)n1CC1CCCO1 (stereo not drawn),15,-20,-29,23*,-31,-15,18*,1
CC1CN(C)C(C)C/C1=N/Oc1ccccc1[N+](=O)[O-] (stereo not drawn),4,4,12,13*,-6,8,3,0
CSc1ccc(-c2nc(CSCC(=O)NC3CC3)c(C)o2)cc1,-17,2,0,-7,20,4,·,·
COc1ccc(S(=O)(=O)NCc2ccco2)cc1-c1nnc2c3ccccc3c(C)nn12,-1,-6,-7,28*,-25,-5,15*,1
Cc1cccc(-c2nnc(N)s2)c1,-13,-3,4,13*,-18,10,2,0
CC(=O)c1c(C)[nH]c(C(=O)OCC(=O)Nc2ccc(C)cc2[N+](=O)[O-])c1C,28,5,33,13*,29,31,107*,-1
CCCc1ccccc1OCCNC(=O)c1cc(=O)n(C)c(=O)n1C,9,-23,-4,16*,11,8,5,0
COc1ccc(CNC(=O)Nc2ccc3c(c2)c(=O)n(C)n3Cc2cccc(C(F)(F)F)c2)cc1,21,-1,-19,-6,-44,2,·,·
SMILES,NR2F2 inh,NCOA1 inh,NCOA3 inh,GalR3 antagonist,NCOA2 inhibitor,NR5A2 inv ag,GalR3 conf,CNG parental
Cc1sc2nc(COC(=O)CNC(=O)c3ccccc3Cl)[nH]c(=O)c2c1C,-23,·,·,·,14,·,·,·
COc1ccccc1NC(=O)CSC1=NC(=O)C(Cc2ccccc2)C(=O)N1 (stereo not drawn),10,2,-10,13*,11,-3,-3,0
CC(C)CN1C(=O)C[C@]2(C(=O)N(C)c3ccc(NC(=O)C(F)(F)F)cc32)C1c1ccccc1 (stereo partly drawn),1,·,·,·,-9,·,·,·
Cc1cccc2c(=O)cc(C(F)(F)F)[nH]c12,1,13,17,-2,-20,17,·,·
Cc1ccc(-n2ncc3c(SCc4cccnc4)ncnc32)c(C)c1,29,-49,-137,60*,-15,-30,98*,0
CCC(=O)Nc1ccc(F)c(Cl)c1,11,-2,12,·,1,24,-3,0
CN1C(=O)c2cc(NS(=O)(=O)c3cccc(F)c3)ccc2OC[C@@H]2O[C@H](CC(=O)O)CC[C@H]21,-6,·,·,·,-4,·,·,·
COCCn1c(=O)[nH]c(=O)c2c1nc(-c1cc(Br)c3c(c1)OCO3)n2Cc1ccccc1,-11,-7,2,15*,-29,3,16*,0
Nc1ncnc2nc(SCc3ccc(Cl)cc3Cl)[nH]c12,0,-41,-9,0,-6,6,·,·
O=C(CSc1nnc(-c2n[nH]c3ccccc23)n1-c1ccccc1)Nc1cccc(Cl)c1,18,4,8,21*,-4,10,14*,-1
N#Cc1c(N)nc(SCc2ccccn2)c(C#N)c1-c1cccs1,-24,-20,6,75*,-6,9,49*,2.5*
O=C(O)C(=Cc1ccc([N+](=O)[O-])cc1)c1ccccc1,1,·,·,-8,-10,·,·,·
